Test results reported in PubChem BioAssay (EPA / NIEHS).
Values joined by “and” are separate entries in the source; they are usually repeats but may differ in a detail not shown here. Equal values may be shown once. Some structures have more than one record in an assay (separate samples or runs), and their calls can disagree. Active and inactive are the calls of the source. Rule for the calls: active = hit-call score of the fitted dose curve at least 0.9, where 1 is the maximum; inactive = score below 0.9.

These molecules were tested on TIMP metallopeptidase inhibitor 1 (TIMP1), TIMP1 (gene 7076) (assay: BSK_hDFCGF_TIMP1: BioMAP Diversity Plus: hDFCGF Assay for TIMP metallopeptidase inhibitor 1 (TIMP1) Biomarker Activity (AID 2283062)). Details: primary human foreskin fibroblasts; actives raise or lower the signal.
Procedure: BSK_hDFCGF is a cell-based, multiplexed-readout assay that uses foreskin fibroblast, a human skin primary cell, with measurements taken at 24 hours after chemical dosing in a 96-well plate.BSK_hDFCGF_TIMP1 is an assay component measured in the BSK_hDFCGF assay. It measures TIMP-1 antibody related to regulation of gene expression using ELISA technology.Data from the assay component BSK_hDFCGF_TIMP1 was analyzed into 1 assay endpoint. This assay endpoint, BSK_hDFCGF_TIMP1, was analyzed with bidirectional fitting relative to DMSO as the negative control and baseline of activity. Using a type of binding reporter, gain or loss-of-signal activity can be used to understand changes in the signaling as they relate to the gene TIMP1. Furthermore, this assay endpoint can be referred to as a primary readout, because this assay has produced multiple assay endpoints where this one serves a signaling function. To generalize the intended target to other relatable targets, this assay endpoint is annotated to the protease inhibitor intended target family, where the subfamily is metalloproteinase inhibitor.
The levels of cell surface (or secreted, indicated by the prefix "s") biomarker endpoints were measured by ELISA. Overt cytotoxicity to cells in confluent adherent cultures (all systems other than the BT system) was assessed by measuring total protein levels using sulforhodamine B (SRB) staining in parallel cultures at the time of biomarker measurements, indicated as SRB endpoints. For proliferation assays for adherent cell types, individual cell types are cultured at sub-confluence and relative cell numbers quantified by SRB staining at time points optimized for each system (48 h: 3C and CASM3C systems; 72 h: BT and HDF3CGF systems; 96 h: SAg system). SRB was performed by staining cells with 0.1% SRB after fixation with 10% TCA and reading wells at 560 nm.Viability and proliferation of PBMC (T cells) was quantified by Alamar Blue reduction for the SAg and BT systems. For PBMC viability (referred to as PBMC Cytotoxicity within the assay endpoint names), cells were plated (75,000/well in a 96-well plate) and then chemical samples added for 1 h before addition of activators, SEB and TSST-1 (20 ng/mL final concentration each). Cells were incubated for 90 h. Then, Alamar Blue (20 uL/well) (Invitrogen, Cat DAL1100) was added for 6 h, and the plates were read with a fluorescence microplate reader at 546/580 nm (excitation/emission). For PBMC proliferation, cells were plated and activated as above but incubated for only 16 h prior to addition of Alamar Blue. Plates were read after 6 h.

Row | Structure (SMILES) | outcome | AC50
1 | Cc1ccc(N)c(N)c1 | inactive | 
2 | O=P(OCCCl)(OCCCl)OCCCl | inactive | 
3 | Nc1ccc(Oc2ccc(N)cc2)cc1 | inactive | 
4 | CNC(=O)Oc1cccc2c1OC(C)(C)C2 | inactive | 
5 | CS(=O)(=O)NC(=O)c1cc(Oc2ccc(C(F)(F)F)cc2Cl)ccc1[N+](=O)[O-] | inactive | 
6 | N#CC(Br)(Br)C(N)=O | inactive | 
7 | CC(C)COC(=O)c1ccccc1C(=O)OCC(C)C | inactive | 
8 | COP(=S)(OC)SCN1C(=O)c2ccccc2C1=O | inactive | 
9 | CC(O)CCO (stereo not given) | inactive | 
10 | CCCCOC(=O)c1ccccc1C(=O)OCc1ccccc1 | inactive | 
11 | Nc1ccc([N+](=O)[O-])cc1 | inactive | 
12 | CCCSC(=O)N(CCC)CCC | inactive | 
13 | CC(C)(C)OOC(=O)c1ccccc1 |  | 11.9 µM (active)
14 | Nc1ccc(N=Nc2ccccc2)cc1 | inactive | 
15 | C[N+](C)(C)CC1CO1 (stereo not given) | inactive | 
16 | Oc1ccccc1Cl | inactive | 
17 | CCC12COCN1COC2 | inactive | 
18 | Cc1cc(N=Nc2ccccc2C)ccc1N | inactive | 
19 | CC(C)(O)c1cnn2c(-c3ccc(F)c(-c4c(F)cccc4C#N)c3)cnc2n1 | inactive | 
20 | CCN(CC)CCO | inactive | 

Row | Structure (SMILES) | outcome | AC50
21 | Clc1ccccc1Cl | inactive | 
22 | CN(C)[C@@H]1C(=O)C(C(N)=O)=C(O)[C@@]2(O)C(=O)C3=C(O)c4c(O)cccc4[C@@](C)(O)[C@H]3C[C@@H]12 | inactive | 
23 | CCC[CH2][Sn]([Cl])([CH2]CCC)[CH2]CCC |  | 0.148 µM (active)
24 | CCCCCCCCCCCCCN1CC(C)OC(C)C1 (stereo not given) | inactive | 
25 | OCCCBr | inactive | 
26 | N#CC(Br)Br | inactive | 
27 | Cc1cccc(N)c1N | inactive | 
28 | CCNS(=O)(=O)C(F)(F)C(F)(F)C(F)(F)C(F)(F)C(F)(F)C(F)(F)C(F)(F)C(F)(F)F | inactive | 47.2 µM (active) and 53.5 µM (active)
29 | Cc1ccc(N)cc1 | inactive | 
30 | Cn1cc(-c2ccccc2)c(=O)c(-c2cccc(C(F)(F)F)c2)c1 | inactive | 
31 | c1ccc2c(c1)-c1cccc3cccc-2c13 | inactive | 
32 | Clc1ccc(C(c2ccc(Cl)cc2)C(Cl)(Cl)Cl)cc1 |  | 13 µM (active)
33 | CCCCC(CC)COC(=O)c1ccc(C(=O)OCC(CC)CCCC)c(C(=O)OCC(CC)CCCC)c1 (stereo not given) | inactive | 
34 | Brc1ccc(Oc2ccccc2)cc1 | inactive | 
35 | CO[C@@H]1[C@H](OC(=O)NC(=O)CCl)CC[C@]2(CO2)[C@H]1[C@@]1(C)O[C@@H]1CC=C(C)C |  | 5.82 µM (active)
36 | O=[N+]([O-])c1ccc(Oc2ccc(Cl)cc2Cl)cc1 | inactive | 
37 | C=CCc1ccc2c(c1)OCO2 | inactive | 
38 | OCCCl | inactive | 
39 | CCOC(=O)[C@]1(c2ccccc2)Oc2ccccc2[C@@H]1N |  | 30.2 µM (active)
